Records with an inconclusive call do not appear. Where a call stands in place of a potency, no number is given. Calls of active or inactive are those of the source. The call rests on the fitted dose curve; in most records, active means well fitted inhibition curve with a large enough effect; inconclusive means small, poorly fitted or top-dose-only effect; inactive means no such curve, though single readings can be large or run the other way.
experiment: qHTS screen for inhibitors of ELG1-dependent DNA repair in human embryonic kidney (HEK293T) cells expressing luciferase-tagged ELG1: MMS Viability Assay for probe SAR; details: HEK293T ELG1-luc + MMS viability, CellTiter-Glo, 16 h; series mostly up to 46.1 µM
Text: Cancer cells divide rapidly compared to normal cells in the body. During cell division, cancer cells need to duplicate their genome by DNA replication. The failure of genome duplication leads to cancer cells' death. Therefore, inhibitors of DNA replication could specifically kill cancer cells. Based on this concept, many chemotherapeutic agents were developed and have been used to treat cancer patients. However, there are a limited number of agents available in the clinical setting, and some of those that do exist have low efficacy and severe side effects. Therefore, if we can find the compounds that effectively block DNA replication either by directly damaging DNA or by inhibiting other cellular mechanisms, the options for cancer treatment will be broadened. With this in mind, we developed a quantitative high-throughput ELG1-luciferase reporter gene assay. Small molecules that specifically block ELG1 function in response to DNA damage can be identified by monitoring the suppression of luciferase activity. Since ELG1 defines a pathway for repairing DNA damage, agents blocking ELG1 function can be used to sensitize cancer cells to chemotherapeutic agents whose mechanism of action involves the induction of DNA damage. Cytotoxicity of the active compounds in the ELG1 qHTS assay with MMS stimulation (AID 493125) was assessed using the CellTiter-Glo Luminescent Cell Viability Assay kit (Promega, USA). CellTiter-Glo measures the intracellular ATP present in metabolically active cells using Ultra-Glo as the luciferase to detect ATP levels. In brief, the luciferase in the buffer catalyzes the oxidation of luciferin to oxyluciferin and light which is dependent on ATP. […] DMSO and wells with media alone were used as positive and negative controls, respectively. Inactivity to this assay is the desirable outcome. NIH Molecular Libraries Probe Production Network [MLPCN] NIH Chemical Genomics Center [NCGC] MLPCN Grant: R03 MH092164 Assay Provider: Kyungjae Myung, NHGRI, NIH
ELG1-luc HEK293T cells will be seeded in 1536-well plates at a density of 2,000 cells/well. Approximately 5 hours after plating, compounds will be added to the plate by pin tool transfer and MMS will be added by FRD dispenser (final concentration of MMS = 10 µM). 16 hours following the addition of the compounds, cell viability will be measured using CellTiter Glo.

SMILES	Potency
Cc1cnccc1-c1nc(Nc2ccc(F)c(F)c2)c2ccccc2n1	inactive
Fc1cc(Nc2nc(-c3ccncc3)nc3ccccc23)ccc1-c1cncnc1	inactive
COC(=O)c1ccc(Nc2nc(-c3ccncc3)nc3ccccc23)cc1OC	inactive
Fc1cc(Nc2nc(-c3ccncc3)nc3ccccc23)ccc1OCC(F)(F)F	inactive
Fc1cc(Nc2nc(-c3ccncc3)nc3ccccc23)ccc1-c1ccnc(C(F)(F)F)c1	inactive
CCOC(=O)c1ccc2c(c1)c(C(C)=O)c(C)n2-c1ccc(OC)cc1	inactive
COc1ccc(Nc2nc(-c3ccncc3)nc3ccccc23)cc1F	inactive
COc1cc(-c2nc(Nc3ccc(F)c(F)c3)c3ccccc3n2)cc(OC)n1	inactive

— PubChem BioAssay AID686922 (National Center for Advancing Translational Sciences (NCATS), 2013)
